# Screening data as filed in PubChem BioAssay.
# Shown is part of a subset that was picked to be rich in hits.
# GIRK2 act – activators of NPY4-receptor-primed GIRK2 channels, summary, cell-based, HEK293, thallium flux; G protein-activated inward rectifier potassium channel 2 (Homo sapiens), P48051; AID 1259324, 2017; HEK293 GIRK2/NPY4 cells, thallium flux fluorescence; 34,000 tested, under 10 active; activation (% efficacy), % for hits at 37.5 µM;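 active = primary screen hit, no activity in plain HEK293 cells, and in GIRK2-only cells above 5% efficacy rising with concentration; inactive = the rest, including fluorescent compounds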;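 note: efficacy is normalized control-subtracted fluorescence 15 s after thallium addition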
# Target sequence (P48051 whole entry, looked up): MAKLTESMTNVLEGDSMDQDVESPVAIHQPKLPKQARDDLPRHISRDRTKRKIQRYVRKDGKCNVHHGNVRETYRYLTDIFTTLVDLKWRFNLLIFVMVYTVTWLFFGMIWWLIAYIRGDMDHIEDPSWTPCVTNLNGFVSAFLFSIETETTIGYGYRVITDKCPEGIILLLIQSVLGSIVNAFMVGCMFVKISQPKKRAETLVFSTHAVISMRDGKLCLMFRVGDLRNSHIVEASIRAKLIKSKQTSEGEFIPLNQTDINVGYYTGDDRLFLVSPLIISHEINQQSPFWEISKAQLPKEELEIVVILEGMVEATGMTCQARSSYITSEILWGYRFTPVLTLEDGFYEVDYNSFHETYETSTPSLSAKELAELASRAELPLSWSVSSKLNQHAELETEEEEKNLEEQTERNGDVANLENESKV
# GluA2 TARP mod – modulators of GluA2-stargazin AMPA receptor complexes, primary screen, cell-based, membrane potential dye | calls only at 30 µM | HEK293 GluA2+stargazin, membrane potential dye (FDSS), glutamate EC50; hits were called plate by plate, in both directions | actives 3.5% (n = 40,000);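 active = any of four per-well response measures lying three or more SD from its plate-wide compound average, in either direction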
# Starred values were filed as active, the others as inactive; i = inactive; · = no result shown; + = active, no number; ! = not active in a repeat.
SMILES,GIRK2 act,GluA2 TARP mod
CC1(C)CC(=O)C2=C(C1)NC1=C(C(=O)c3ccccc31)C2c1cccnc1 (configuration not stated),·,i
COc1ccc(-n2nnc3c(N4CCN(C(=O)c5ccccc5C(F)(F)F)CC4)ncnc32)cc1,·,i
COc1ccc(S(=O)(=O)NCCOc2ccc(-c3ccc(C)cc3)nn2)cc1OC,i,i
CC(C)(C)NC(=O)N1CCC(CNC(=O)c2cc(-c3ccccc3)on2)CC1,i,i
COc1ccc(N2CCN(C(c3cccs3)C(C)NS(=O)(=O)c3ccc(F)cc3)CC2)cc1 (configuration not stated),·,i
Cc1cc(C(F)F)n2ncc(C(=O)NC3CCCCCC3)c2n1,·,i
CCC(=O)Nc1ccc2c(c1)CC(=O)N2C,·,i
O=C(N1CCC(Cn2cccn2)CC1)C1(c2ccccc2)CCOCC1,i,+
Cc1ccc(-c2ccc(=O)n(CC(=O)Nc3ccc4c(c3)OCO4)n2)cc1,i,i
CSc1ccccc1C(=O)Nc1ccc2c(c1)CN(C(=O)c1ccco1)CC2,i,i
Cn1c(-c2ccccc2)nn(CCNC(=O)c2ccccc2Cl)c1=O,i,i
Cc1nn(C)cc1CN(C)C(=O)c1cccc(Cl)c1,i,i
Cc1ccc(-n2ncc3c2ncn2nc(-c4cccs4)nc32)cc1,i,i
O=C(NCC1CCN(c2ncccn2)CC1)Nc1cccc(C(F)(F)F)c1,i,+
Cc1cc(C)n(-c2nc3c(c(=O)n2CC(=O)N(C)c2ccccc2)CCC3)n1,i,i
COC(=O)CN1N=C(C(C)(C)C)Cn2c1nc1c2c(=O)n(CC(=O)OC)c(=O)n1C,i,i
O=C1c2cc(NC(=O)C3(c4cccs4)CCCC3)ccc2OCCC2CCCCN12 (configuration not stated),i,+
CC1CCN(c2ccc(N3CCN(C(=O)c4cccs4)CC3)nn2)CC1,i,i
CCCCN1CC(c2nc3ccccc3n2Cc2ccc(Br)cc2)CC1=O (configuration not stated),·,i
O=C(CC1NCCNC1=O)Nc1ccc(C(F)(F)F)cc1 (configuration not stated),·,i
CC(C)(C)n1ncc2c(=O)n(CCC(=O)NCc3ccncc3)cnc21,i,·
O=C(Nc1ccc(N2CCCS2(=O)=O)cc1)Nc1ccc(Cl)c(Cl)c1,i,+
NC(=O)c1cccc(NC(=O)c2ccoc2)c1,i,i
O=C(NCC(O)(c1ccccc1)C(F)(F)F)C1c2ccccc2Oc2ccccc21 (configuration not stated),i,+
CSc1ccccc1NC(=O)c1ccc(=O)n(Cc2ccc(F)cc2)c1,i,i
SMILES,GIRK2 act,GluA2 TARP mod
CC(C)(C)c1cc(NCCCn2ccnc2)n2ncc(-c3ccccc3)c2n1,i,i
COC(=O)Cn1c(=NC(=O)C2CCCN(S(C)(=O)=O)C2)sc2cc(OC)ccc21 (configuration not stated),i,i
Cn1cc(C(=O)N2CCCCCC2)cc(NC(=O)c2cc(Cl)ccc2Cl)c1=O,·,i
N#Cc1ccc(C(=O)N(CCN2CCOCC2)c2nc3c(Cl)cccc3s2)cc1,i,i
O=C(Nc1ccc(S(=O)(=O)NC2CCCCC2)cc1)C1CCCO1 (configuration not stated),i,+
Cc1ccc([N+](=O)[O-])cc1NC(=O)c1ccc(=O)n(Cc2ccccc2)c1,i,i
Cc1ccc(C)c(OCC(=O)Nc2c(C)cccc2C(C)C)c1C,i,+
COCc1nc2ccccc2n1CC(O)COc1ccc(Cl)c(C)c1 (configuration not stated),i,i
O=C(CCSc1ccccc1)NCC(O)c1ccc(C(F)(F)F)cc1 (configuration not stated),i,·
Cc1c(Cl)cccc1NC(=O)Cn1c(=O)c(CNc2ccccc2)cc2cc3c(cc21)OCCO3,i,+
COc1ccc(S(=O)(=O)N2CCCc3cc(NS(C)(=O)=O)ccc32)cc1,·,i
CC(=O)N1CCc2c(sc(NC(=O)c3ccn(C)n3)c2-c2nc3ccccc3s2)C1,·,i
O=C(Cn1c(=O)c(CNc2ccccc2)cc2cc3c(cc21)OCCO3)Nc1ccc2c(c1)OCCO2,i,i
O=C(COc1ccccc1)NCCCn1nc(-c2ccco2)ccc1=O,i,·
CCOc1cc(/C=C/c2ccc3cccc(O)c3n2)ccc1OC,·,+
O=C(NCC(O)Cc1ccccc1)Nc1cccc(C(F)(F)F)c1 (configuration not stated),i,+
Cc1ccccc1C(=O)N1CCC2(CC1)NC(=O)N(CCOc1ccccc1)C2=O,i,i
CC(C)NC(=O)CSc1nnc2n(Cc3ccccc3)c(=O)c3ccc(C(=O)NC(C)C)cc3n12,i,+
COCCn1nc(-c2ccc3c(c2)OCO3)ccc1=O,i,+
Cc1ccc(CNC(=O)c2cc3c(=O)n4ccccc4nc3n(Cc3ccco3)c2=N)cc1,i,i
O=C(Nc1cccc(C(F)(F)F)c1)C1CC(=O)N(c2ccc(F)cc2)C1 (configuration not stated),·,+
CCOC(=O)NCc1nc2ccccc2n1Cc1c(F)cccc1Cl,·,i
CCCOc1ccc(S(=O)(=O)Nc2ccc3c(c2)NC(=O)C(C)(C)CO3)cc1,·,+
O=C(NCC1(c2ccccc2)CCOCC1)c1ccccc1C(F)(F)F,i,i
O=C(NCc1cccc2ccccc12)N1CCN(C(=O)c2cnn3ccccc23)CC1,i,i
SMILES,GIRK2 act,GluA2 TARP mod
O=C(C1CC1)N1CCN(c2nccn2-c2ccccc2F)CC1,i,i
COc1cc(/C=C/c2ccc3cccc(O)c3n2)ccc1OCc1ccccc1,·,i
O=C(NCC1CCN(C(=O)c2cc3ccccc3o2)CC1)c1ccc(Cl)s1,i,+
CC(C)Oc1ccc(NS(=O)(=O)c2ccc(N3C(=O)CCS3(=O)=O)cc2)cc1,i,i
O=S(=O)(NCC1COC2(CCCCC2)O1)c1cccc2ccccc12 (configuration not stated),·,+
O=C(/C=C/c1ccccc1)NCC1CCN(C(=O)c2cc3ccccc3o2)CC1,i,+
CSc1ncccc1C(=O)N1CCC(CNC(=O)c2ccccc2F)CC1,i,+
CCOc1ccc(S(=O)(=O)NCC(c2cccs2)N(C)C)cc1 (configuration not stated),·,i
COC(=O)c1ccccc1NC(=O)CSc1nccnc1N1CCSCC1,i,+
COc1ccc(-c2noc(-c3cc(-c4cccs4)[nH]n3)n2)cc1OC,i,i
Cc1ccc(S(=O)(=O)NCC(c2cccn2C)N2CCc3ccccc3C2)c(C)c1 (configuration not stated),i,i
CCOc1ccc(C2=NN(C(C)=O)C(c3ccc4nccnc4c3)C2)cc1 (configuration not stated),i,·
O=C(CCS(=O)(=O)c1ccccc1)N(CCN1CCOCC1)c1nc2ccc(F)cc2s1,·,i
COc1cc([N+](=O)[O-])ccc1NC(=O)c1ccc(=O)n(Cc2ccc(Cl)cc2)c1,i,i
COc1ccc(Cl)cc1NC(=O)C(=O)NCC1CCN(C(=O)Oc2ccccc2)CC1,i,i
COc1ccc(CCNC(=O)c2ccc(N3CCCCS3(=O)=O)cc2)cc1,i,i
CN1CCN(C(=O)c2cc3c(=O)n(C)c(=O)n(C)c3s2)CC1,i,+
COc1ccc(-c2nnc3ccc(OCCNC(=O)c4ccco4)nn23)cc1,i,+
